Many of the other results were omitted from the sample, so hits are more common in it than they were.
KDM5B inhibitor = KDM5B demethylase inhibition. Q9UGL1. Potency, µM (top dose mostly 57.7 µM), actives largely listed as inhibitors. AID 1347165. KDM5B demethylase, FDH-coupled NADH fluorescence (FDH is formaldehyde dehydrogenase). 2.6% of 220,000 active; active means well fitted inhibition curve with a large enough effect; further: 0% is about no effect; nearly all actives have a fitted effect of over 70% in size
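Compound dilutions met 200 nM (final) KDM5BΔAP for 10 min at room temperature before substrate addition. The substrate mix held 12.5 µM H3K4me3 with cofactors 25 µM α-ketoglutarate and 50 µM Fe²⁺. NADH signal gain over 30 min defined activity.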
Active calls of the source: *; i = inactive. Potency means the concentration at half of the fitted maximal effect.

SMILES	KDM5B inhibitor
CN(C)c1ccc(-c2nnnn2[C@H]2CO[C@H]3[C@@H]2OC[C@H]3OC(=O)Nc2cccc(C#N)c2)cc1	35µM*
N#Cc1ccc(CSc2nnnn2-c2ccccc2)cc1	i
COCC(=O)Nc1nc2c(s1)C[C@@H]1[C@](C)(CO)[C@H](O)CC[C@@]1(C)[C@@H]2CC(=O)N1CCC(C)CC1	i
C#CC(C)(CC)NC(=O)Cc1cccs1 (stereo unspecified)	i
CCCCOc1ccc(NC(=O)COc2ccc(C)c(C)c2)c2cccnc12	i
COCCOc1cc(-c2noc([C@@H]3CCCN3C3CCN(C(C)=O)CC3)n2)ccn1	i
CC(C)(C)C(=O)N1CC[C@@H](CC(=O)O)[C@@H](CC2=NCCc3ccc(C(C)(C)C)cc32)C1	i
COC[C@@H]1CN(Cc2cccc(OC)c2OC)C[C@H]1C(=O)NC1CC1	i
COc1ccc(-n2c(=O)c(C#N)cc3c(=O)n4cccc(C)c4nc32)cc1	i
Cc1ccc(C(=O)NCCC(=O)NCc2ccco2)cc1	i
O=C(N[C@H]1CCN2C(=O)c3cc(-c4ccccc4F)ccc3NC(=O)[C@H]12)C1CCCC1	i
Cc1sc2nc(CN3CCOCC3)nc(N(C)CC(=O)Nc3cccc4ccccc34)c2c1C	i
COc1ccc(C(C)=O)cc1CN1CCCC1	i
CCCc1noc(-c2cccn3c(CNC(=O)c4ccc(C)cc4)nnc23)n1	25µM*
COc1ccc(-c2nc(C3CC3)nc3c2CCN(Cc2ccsc2)CC3)cc1	79µM*
CN1c2cccnc2CN(CC2CCCCC2)CC[C@H]1CO	28µM*
CN(c1ccccc1)c1ccc2c(n1)CN(CCOc1ccccc1)C(=O)CO2	32µM*
Cc1ccc(C)c(N2CCN(S(=O)(=O)c3c(C)nc4scc(C)n4c3=O)CC2)c1	i
COCCN1C(=O)CSC12CCN(C(=O)NCc1ccccc1)CC2	i
Cn1nccc1C(O)c1cc2n(n1)CCN(C/C=C/c1ccccc1)C2 (stereo unspecified)	32µM*
COc1ccc(NC(=O)CCc2c[nH]c3ccccc23)cc1OC	i
COCc1nc(C2CCCN(C(=O)Cc3cccc(F)c3)C2)no1 (stereo unspecified)	i
O=C(Nc1ccccc1F)Nc1c(NC2CCCC2)c2ccccc2oc1=O	i
COc1ccc(C)cc1-n1ccnc1SCC(=O)Nc1nc(C)cs1	i
CN1Cc2cccn2CC1CNC(=O)c1cccs1 (stereo unspecified)	20µM*
SMILES	KDM5B inhibitor
O=C(CCC1CCCC1)NCCc1noc(-c2ccccc2)n1	i
O=C(NCCc1ccccn1)c1ccc(C(F)(F)F)cc1	i
CCc1ccc(C(=O)CSc2nnc(-c3ccc(Cl)cc3)n2CCOC)cc1	i
C/C(=N\NC(=O)c1cccc2ccccc12)c1ccc(C)s1	i
Cn1c(Br)nc2c1c(=O)n(Cc1ccccc1Cl)c(=O)n2C	i
CNC(=S)NNC(=O)c1cccnc1	i
Cc1cc(NC(=O)NCC(c2cccs2)N2CCOCC2)no1 (stereo unspecified)	i
COc1cccc(Nc2ncc(C#N)c(N)n2)c1	i
Cc1ccc(C(=O)O)cc1N1CC(O)=C(c2nc3ccccc3n2C)C1=N	i
Cc1oc(-c2ccccc2F)nc1CS(=O)(=O)CC(=O)NCCCSC1CCCCC1	i
Cc1ccc(/C=N/NS(=O)(=O)c2ccc(C)c([N+](=O)[O-])c2)s1	i
Cc1ccccc1CN1CCCC12Cc1ccccc1CNC2=O (stereo unspecified)	i
Nc1ccccc1C(=O)NCCCNC(=O)c1cnccn1	i
CCc1ccc(-c2nc(SCC(=O)NCC3CCCO3)c(-c3ccc(F)cc3)[nH]2)cc1 (stereo unspecified)	i
CC(O)CN1CC2(CCC1=O)CCN(C(=O)c1ccnn1C)CC2 (stereo unspecified)	i
CCOCCCNC(=O)CCSc1ccccc1	i
Cc1cc(C)cc(-n2ccnc(NCc3ccc(F)cc3)c2=O)c1	i
CN1CCOc2nc(-c3ccc(Oc4ccccc4)cc3)ncc2C1=O	i
CCN(C)C(=O)C(C)N1CCc2onc(-c3ccc(-c4ccccc4)cc3)c2C1 (stereo unspecified)	25µM*
COc1ccc(CN2CC3(CCN(C(=O)Nc4ccc(OC)c(F)c4)CC3)C2=O)cc1	i
c1ccc(Sc2c(-c3ccccc3)cc3ccccn23)cc1	i
Cc1nc(C2CC2)ncc1C(=O)N1CCN(C)C2(CCNC(=O)CC2)C1 (stereo unspecified)	i
COc1ccc(-c2nn(-c3ccccc3)cc2CN2CCN(C)C(C)C2)c(F)c1 (stereo unspecified)	i
CN(C)CCC(=O)N1Cc2ccccc2CC2(CCCN(CC3CCOCC3)C2)C1 (stereo unspecified)	i
COc1ccc(CC2C(=O)Nc3ccc(Br)cc32)cc1 (stereo unspecified)	i
SMILES	KDM5B inhibitor
O=C1NCC2(CCN(C(=O)c3ccc4c(c3)OCO4)CC2)Oc2ccccc21	i
CC1(CCCCN2CCOCC2)COc2ccc(C(=O)NCc3cccc(F)c3)cc2N1 (stereo unspecified)	28µM*
Oc1ccccc1CN1C[C@H](O)C[C@H]1c1nc(-c2ccccc2)no1	i
Cc1ccc(-c2cc(C(F)F)n3nc(C)c(Br)c3n2)cc1	i
CC(=O)Oc1ccccc1C(=O)Nc1ccc2c(c1)CN(Cc1ccc(Cl)cc1)C(=O)C(C)O2 (stereo unspecified)	35µM*
CN(C)c1ccc(Nc2ncncc2-c2nc(-c3ccccc3)no2)cc1	i
Cc1cccc(-c2nc3c(Br)c(N)c(Br)cc3o2)c1	i
CN1C(=O)c2ccc(NC(=O)C[C@H]3NC(=O)c4ccccc4NC3=O)cc2C1=O	25µM*
O=C1CO[C@H]2CN(Cc3ccncc3)C[C@H]2N1Cc1ccc(F)cc1	35µM*
CCCCCCNC(=O)CCNC(=O)c1ccccc1	i
CN1CCN(C(=O)CNc2nc(Cl)nc3nc[nH]c23)CC1	i
CC(=O)c1cccc(Nc2c3c(nc4nc(-c5cccs5)nn24)CCCC3)c1	i
Cc1ccc(C(=O)NCCc2c[nH]c3ccc(Cl)cc23)cc1	i
CCCCCCSC1=C(C#N)C(c2ccc(CC)cc2)CC(=O)N1 (stereo unspecified)	i
CCCCOc1ccc(C(=O)Nc2cccc3ccc(C)nc23)cc1	i
COc1ccc(-c2nn(-c3ccccc3)cc2CN2CCN3CCCC3C2)c(F)c1 (stereo unspecified)	i
COc1cccc(C(=O)NCC2(COc3cccc(C)n3)C[C@@H](O)[C@@H](O)C2)c1 (stereo partly specified)	i
Cc1nc(N2CCC(C(=O)NCc3ccc4c(c3)OCO4)CC2)cc(C(F)(F)F)n1	i
O=C1Cc2c(-c3cccc4ccccc34)n[nH]c2CN1CCc1ccncc1	i
CCCCNC(=O)C1c2ccccc2C(=O)N(CCOC)C12CCCCC2 (stereo unspecified)	i
Cn1nc(C2CCN(C(=O)Nc3ccc(Cl)cc3)CC2)[nH]c1=O	i
CN(C)CCCn1c(COc2ccc3cc(Br)ccc3c2)n[nH]c1=S	i
O=C(OCc1nc2ccccc2o1)c1cccc(O)c1	i
CCOC(=O)c1nn(Cc2ccc(OC)cc2)c2c1CN(C(=O)c1ccc3nc[nH]c3c1)CC2	32µM*
